“And” between values parts separate entries of the source, which are not always exact repeats. Equal entries are not always repeated.
Columns and labels:
Assay in all cases: cell viability relative to vehicle control; higher = less cytotoxic
Conditions in all cases: 10 µM
K562 = test system: K562
Procedure, shortened: (§1)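 Screening covered the Selleck bioactive, kinase and epigenetic probe libraries, less identity-inconsistent compounds, on CRISPR-edited mutant clones and isogenic wild-type clones of four leukaemia lines. Cells, at 2000 per well in 50 µL medium, received a single 10 µM acoustically dispensed dose. After 48 h the supernatant was removed and CellTiter-Glo luminescence was read. Viability was analysed in Genedata Screener as percent of the on-plate vehicle control.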

MARIMO = test system: MARIMO
Procedure, shortened: as §1

MOLM14 = test system: MOLM14
Procedure, shortened: as §1

OCI-AML2 = test system: OCI-AML2
Procedure, shortened: as §1

Structure (SMILES) | cell viability (K562; SRSF2 genotype: SRSF2 P95H/wt) | cell viability (K562; SRSF2 genotype: SRSF2 wt/wt) [%] | cell viability (MARIMO; SRSF2 genotype: SRSF2 P95H/wt) [%] | cell viability (MARIMO; SRSF2 genotype: SRSF2 wt/wt) [%] | cell viability (MOLM14; SRSF2 genotype: SRSF2 P95H/wt) [%] | cell viability (MOLM14; SRSF2 genotype: SRSF2 wt/wt) [%] | cell viability (OCI-AML2; SRSF2 genotype: P95H/wt) [%] | cell viability (OCI-AML2; SRSF2 genotype: wt/wt) [%]
COc1cc2oc(=O)ccc2cc1O [Isoscopoletin] | 95.2% and 95.4% | 96.4 | 95.6 | 94.7 | 104 | 97.2 | 97.1 | 93.8
COc1cc(NS(=O)(=O)c2ccc(N)cc2)nc(OC)n1 [Sulphadimethoxine] | 95.8% and 87.4% | 95.9 | 91.3 | 98 | 96.7 | 91.5 | 90.4 | 91.4
N[C@@H](CSC(c1ccccc1)(c1ccccc1)c1ccccc1)C(=O)O | 43.2% and 34.9% | 34.4 | 7.81 | 4.29 | 8.53 | 2.73 | 7.71 | 11.8
CC#CCn1c(N2CCC[C@@H](N)C2)nc2c1c(=O)n(Cc1nc(C)c3ccccc3n1)c(=O)n2C [Linagliptin (BI-1356)] | 99% and 103% | 103 | 98 | 97 | 101 | 106 | 110 | 93.6
CC(C)[C@H](NC(=O)[C@H](CC(=O)O)NC(=O)[C@H](CCCCN)NC(=O)[C@@H](N)CCCN=C(N)N)C(=O)N[C@@H](Cc1ccc(O)cc1)C(=O)O [Thymopentin] | 92.2% and 89.2% | 87 | 86.4 | 94.6 | 95.8 | 91.6 | 77.9 | 89.5
N=C1S/C(=C\c2ccc(-c3ccc4c(c3)C(=O)NC4=O)o2)C(=O)N1c1ccc(Br)cc1 [Bioymifi] | 95.1% and 88.2% | 87.4 | 99 | 101 | 90.1 | 93.1 | 96.6 | 93.1
CCCCNC(=O)NS(=O)(=O)c1ccc(C)cc1 [Tolbutamide] | 98% and 102% | 102 | 105 | 116 | 102 | 105 | 101 | 110
C=CC(=O)Nc1cccc(Oc2nc(Nc3ccc(N4CCN(C)CC4)cc3OC)ncc2Cl)c1 | 102% and 107% | 103 | 85.8 | 98.7 | 57.6 | 84.8 | 92 | 83.9
CN(C)C(=O)COC(=O)Cc1ccc(OC(=O)c2ccc(NC(=N)N)cc2)cc1 [Camostat Mesilate (FOY-305)] | 100% and 101% | 96.3 | 108 | 98.4 | 106 | 98.8 | 100 | 99.6
CCCC(=O)NCCc1csc(-c2ccc(Cl)cc2)n1 [Azoramide] | 86.4% and 89.4% | 98.4 | 79.9 | 83.8 | 102 | 99.5 | 71.1 | 75.5
Cc1ccc(-c2csc(NC(=O)c3ccccc3)n2)c(C)c1 | 80.3% and 83.3% | 81.5 | 76.2 | 81 | 94.1 | 92.7 | 63.8 | 66.8
O=C(O)CCCc1c[nH]c2ccccc12 [3-Indolebutyric acid (IBA)] | 108% and 96.9% | 96.9 | 100 | 107 | 93.2 | 101 | 97.2 | 106
CCC(=O)NCC[C@@H]1CCc2ccc3c(c21)CCO3 [Ramelteon] | 105% and 104% | 97.6 | 91.7 | 101 | 107 | 98.8 | 93.7 | 99.4
N#Cc1c(N)nc(NC2CC2)nc1N [Dicyclanil] | 96.3% and 102% | 105 | 94.5 | 105 | 104 | 102 | 107 | 99.9
C/C=C(/C)C(=O)O[C@H]1[C@@H](OC(C)=O)c2c(ccc3ccc(=O)oc23)OC1(C)C [(+)-Praeruptorin A] | 92.3% and 98.4% | 90.2 | 84.5 | 93.9 | 82.8 | 93.3 | 90.3 | 104
CNC(=O)c1ccc(N2C(=S)N(c3ccc(C#N)c(C(F)(F)F)c3)C(=O)C2(C)C)cc1F [MDV3100 (Enzalutamide)] | 84.9% and 91.7% | 89.2 | 90.4 | 89.1 | 89.2 | 90.3 | 83.3 | 80.3
C=C(C(=O)O)C1CCC(C)C2CCC(C)=CC12 (configuration not stated) [Artemisic acid] | 114% and 110% | 113 | 108 | 90.8 | 104 | 108 | 99.1 | 103
Nc1ccn([C@@H]2O[C@H](CO)[C@@H](O)[C@H]2O)c(=O)n1 [Cytidine] | 101% and 86.3% | 84.4 | 82.5 | 89.9 | 81 | 89.2 | 82.5 | 86.6
CC[C@@H]1/C=C(\C)C[C@H](C)C[C@H](OC)[C@H]2O[C@@](O)(C(=O)C(=O)N3CCCC[C@H]3C(=O)O[C@H](/C(C)=C/[C@@H]3CC[C@H](Cl)[C@H](OC)C3)[C@H](C)[C@@H](O)CC1=O)[C@H](C)C[C@@H]2OC [Pimecrolimus] | 66% and 70.4% | 64.5 | 80.5 | 70.7 | 65.7 | 67.3 | 58.1 | 57.8

Source: the supplement of paper PMC10981050
